High-throughput results: PubChem BioAssay, several laboratories
ABHD5-PLIN5 inh = ABHD5-PLIN5 interaction inhibitors, primary screen, cell lysate, split luciferase complementation, luminescence | Perilipin-5 (Homo sapiens) + 1-acylglycerol-3-phosphate O-acyltransferase ABHD5 (Homo … | Split G. princeps luciferase complementation, 4 h | inhibition, % at 4 µM | hit rate 0.78% among 360,000;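 active means inhibition above the mean inhibition across every tested compound plus 3 SD, cut at about 22% in these data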
m5-HT2A agonist = mouse Htr2a agonists via beta-arrestin recruitment, primary screen, cell-based, luminescence; 5-hydroxytryptamine receptor 2A (Mus musculus), P35363; CHO-K1 mHTR2A beta-arrestin complementation; percent of 30 µM serotonin response; activation, % at 7.6 µM; hit rate 0.66% among 360,000; AID 624169, 2012;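 active means activation above a run cutoff, the mean activation of all tested compounds plus 3 SD, cut at about 14% in these data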
NTR1 ag = agonists of human NTR1, primary screen, imaging, U2OS cells, beta-arrestin-GFP, high content | activation, % at 20 µM | AID 493036, 2011 | Neurotensin receptor type 1 (Homo sapiens), P30989 | NTR1-U2OS beta-arrestin-GFP spot imaging, agonist mode | hit rate 0.17% among 330,000;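 active means activation at or above 40% of the spot to cytoplasm intensity ratio, with at least 20 cells analyzed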
Target sequence (P30989 whole entry, looked up): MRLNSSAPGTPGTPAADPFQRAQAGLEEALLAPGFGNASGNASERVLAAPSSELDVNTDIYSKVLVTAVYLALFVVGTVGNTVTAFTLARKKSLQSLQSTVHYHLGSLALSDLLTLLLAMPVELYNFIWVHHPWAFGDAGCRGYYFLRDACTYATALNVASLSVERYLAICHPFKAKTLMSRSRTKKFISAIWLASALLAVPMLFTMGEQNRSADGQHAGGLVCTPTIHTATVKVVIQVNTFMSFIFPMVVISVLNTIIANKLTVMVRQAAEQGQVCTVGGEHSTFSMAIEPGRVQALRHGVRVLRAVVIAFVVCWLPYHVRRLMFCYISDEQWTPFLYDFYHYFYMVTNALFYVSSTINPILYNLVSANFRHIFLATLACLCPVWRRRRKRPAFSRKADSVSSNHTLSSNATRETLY
Beta2AR agonist = beta2AR agonists driving receptor internalization, primary screen, cell-based, FAP fluorogen, flow cytometry; hit rate 0.43% among 340,000; AID 504454, 2011; Am2.2-beta2AR cells; response, % (test concentration not listed); Beta-2 adrenergic receptor (Homo sapiens), P07550;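 active means response above a set limit, near 3 SD of response in nonfluorescent compounds, cut at about 42% in these data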
Granule exo inh = LAMP-1 surface exposure blockers, TALL-104 cells – cell-based, flow cytometry, MLPCN library, primary screen; hit rate 0.66% among 360,000; inhibition, % at 10 µM; TALL-104 LAMP-1 surface exposure; cells stimulated with thapsigargin and PMA;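 active means inhibition above about 55%, limit read from the data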
NTR1 ag confirm = NTR1 agonists, single-dose retest, confirmation, imaging, U2OS cells, beta-arrestin-GFP, single concentration; NTR1-U2OS beta-arrestin-GFP translocation imaging; hit rate 38% among 480; shares compounds with NTR1 ag; activation, % at 20 µM;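 active means mean activation at 20 µM of at least 40%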
Of the large screens only hits and unclear results are named; the others gave an inactive call (follow-up assays come after a bar, where shown). A selection: hits, their analogues and other compounds. The true share with any hit is near 2.3%.

O=C(CSc1ncn[nH]1)Nc1cc(S(=O)(=O)N2CCCC2)ccc1Cl	none
CCCCOCCCNC(=O)C[C@@H]1C[C@@]2(C(=O)OCC)CCC=C2N(Cc2ccccc2)C1=O	none (no result: NTR1 ag, Beta2AR agonist)
O=C(CC1C(=O)NCCN1CC1CCCCC1)NCCCN1CCOCC1 (stereo not drawn)	none
O=C(N/C=N/OCc1ccc(Cl)cc1Cl)NOCc1ncc(C(F)(F)F)cc1Cl	NTR1 ag 40.7 | NTR1 ag confirm inactive
O=C(c1cc(-c2ccncc2)nc2ccc(Cl)cc12)N1CCN(C(=O)C2CCCO2)CC1 (stereo not drawn)	none
CC1(c2ccccc2)CC(C)(C)n2c(O)c(C3=NC(=S)NC3=O)c3cccc1c32 (stereo not drawn)	NTR1 ag 42.5 | NTR1 ag confirm inactive
O=C(NCCc1c[nH]c2ccccc12)OCCCCOC(=O)NCCc1c[nH]c2ccccc12	NTR1 ag 66.9 | NTR1 ag confirm inactive
Cc1ccccc1C(=O)N1CCc2cc(-c3csc(NC(=O)CN4CCCC4)n3)ccc21	NTR1 ag 54.2 | NTR1 ag confirm inactive
COc1cc(OC)c2cc(C(=O)N/N=C/c3cccc(OC)c3O)[nH]c2c1	NTR1 ag 60.2 | NTR1 ag confirm 72.7
COCCNC(=O)c1cc2c(c(-c3cccc(C#CC(C)(C)O)c3)n1)[C@@H](CCO)N(S(=O)C(C)(C)C)C2 (stereo partly drawn)	none (no result: NTR1 ag, Beta2AR agonist)
C=CCC[C@@H](Cc1ccc(F)cc1)C(=O)OC[C@@H]1CCCN1C(=O)[C@@H](CC=C)CC(=O)N[C@@H](CO)Cc1ccccc1	none
COc1cc(/C=C(\C#N)C(N)=O)ccc1OS(=O)(=O)c1ccc(C)cc1	none
COc1cc(N/N=C(\C)c2ccc(O)c(C)c2)nc(-c2ccccc2)n1	NTR1 ag 53.2 | NTR1 ag confirm inactive
FC(F)(F)c1ccc(N2CCOCC2)c(Nc2nc3ccccc3n3cnnc23)c1	NTR1 ag 44.6 | NTR1 ag confirm inactive
COc1cc(/C=C2\C(=N)N3N=C(S(C)(=O)=O)SC3=NC2=O)cc(OC)c1OCCOc1ccc(C)cc1	none
CC(C)C[C@@H](CO)N(Cc1ccccc1)S(=O)(=O)N(Cc1ccccc1)[C@@H](CO)CC(C)C	NTR1 ag 47.0 | NTR1 ag confirm inactive
CC(C)C[C@@H](CO)N(Cc1ccccc1)S(=O)(=O)N(Cc1ccccc1)[C@H](CO)CC(C)C	NTR1 ag 50.4 | NTR1 ag confirm inactive
O=C(COCC(=O)Nc1cccc(C(F)(F)F)c1)Nc1cccc(C(F)(F)F)c1	NTR1 ag 47.1 | NTR1 ag confirm inactive
CCc1ccc(NC(=O)COc2ccc(/C=C(/C#N)c3nc4ccccc4[nH]3)cc2OC)cc1	NTR1 ag 52.2 | NTR1 ag confirm inactive
COc1ccc(S(=O)(=O)n2ccnc2C)c(C)c1C	none
COc1cc(/C=C2\C(=O)ON=C2c2ccc(Cl)cc2)ccc1O	NTR1 ag 48.6 (no result: ABHD5-PLIN5 inh, m5-HT2A agonist, Granule exo inh) | NTR1 ag confirm 80.8
COC(=O)c1c(NC(=S)NNC(=O)c2ccc(Cl)s2)sc(C(=O)N(C)C)c1C	none
CN(Cc1ccccn1)C(=O)c1cc(COc2ccc(F)c(F)c2)on1	none (no result: NTR1 ag, Beta2AR agonist)
C=CCn1c(=NC(=O)c2cccc(N3C(=O)CCC3=O)c2)sc2cccc(OC)c21	NTR1 ag 46.6 | NTR1 ag confirm 53.9
Cc1ccc(-c2csc(-c3c[nH]c4ccccc34)n2)c(C)c1	NTR1 ag 45.5 | NTR1 ag confirm inactive
Cc1sc(NC(=O)c2ccco2)nc1-c1ccc2c(c1)CC(C)N2C(=O)C1CC1 (stereo not drawn)	NTR1 ag 71.1 | NTR1 ag confirm 66.1
CC(C)CC(=O)Nc1ccc(C(=O)COC(=O)C2CC(=O)N(Cc3ccccc3)C2)cc1 (stereo not drawn)	none
c1ccc(N2CCCCC2)c(Nc2nc3ccccc3n3cnnc23)c1	NTR1 ag 40.5 | NTR1 ag confirm inactive
Cc1ccc(OC(F)F)c(NC(=O)Nc2cccc(C(F)(F)F)c2)c1	NTR1 ag 42.7 | NTR1 ag confirm inactive
Oc1cc(Nc2ccccc2)cc2cccnc12	none
CCSc1c([N+](=O)[O-])c(=O)n(-c2ccccc2)c2ccccc12	none
